Anthrax LF prot = inhibitors of Bacillus anthracis lethal factor protease; inhibition, % at 10 µM; hit rate 0.12% among 360,000; AID 588501; multiplex microsphere protease cleavage assay, LF; note: plate controls were buffer without enzyme for full effect and enzyme alone for no effect
BoNT F protease = BoNT F light chain protease inhibition; inhibition, % at 10 µM; Multiplex microsphere protease cleavage assay, flow cytometry; hit rate 0.22% among 360,000; AID 588497; in the data active = inhibition above about 35%, passing the limit was not always enough; inconclusive = no clear call, values can overlap the other calls; note: plate controls were buffer without enzyme for full effect and enzyme alone for no effect
Autofluor counter = counter-screen for toxin protease inhibitors: compound fluorescence; compound autofluorescence counterscreen, microsphere flow cytometry; stronger effect = higher value; fluorescence intensity (no concentration beside the values); hit rate 3.1% among 360,000; in the data active = fluorescence intensity above about 16000; inconclusive = no clear call, values can overlap the other calls
BoNT-A LC inh2 = inhibitors of Botulinum neurotoxin A light chain protease. hit rate 0.17% among 360,000. multiplex microsphere protease substrate cleavage, flow cytometry. inhibition, % at 10 µM; note: plate controls were buffer without enzyme for full effect and enzyme alone for no effect
MazEF act = increases E. coli MazEF RNase cleavage of RNA | FAM/BHQ RNA-DNA oligo cleavage fluorescence, 5 h | activation, % at 20 µM | hit rate 0.32% among 350,000; in the data active = activation above about 50%
Target sequence (P0AE70 whole entry, looked up): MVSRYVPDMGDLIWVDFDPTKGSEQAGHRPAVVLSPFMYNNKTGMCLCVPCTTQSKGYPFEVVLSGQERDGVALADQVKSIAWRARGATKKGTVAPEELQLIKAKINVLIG
An asterisk follows results filed as active; u = inconclusive; x = no result shown; + = active, no number. Hits are enriched below; roughly 3.7% of the tested compounds scored in any of these assays. Cut-off read from the data, not from the text of the source, unless noted: active = inhibition above about 30%; inconclusive = no clear call, values can overlap the other calls; inactive = below that.

SMILES	Anthrax LF prot	BoNT F protease	Autofluor counter	BoNT-A LC inh2	MazEF act
Cc1ccc(-c2n[nH]c(Cc3ccccc3)n2)cc1	-2	-7	5096	-2	6
Cc1ccc[n+](CC(=O)c2ccc(Br)cc2)c1C	4	u	u	-3	10
CCOc1ccccc1CNC(=O)C1CCN(c2nnc(C)c3c(C)n(-c4ccc(C)cc4)nc23)CC1	4	11	12373	-2	30
Nc1nc(CN2CCN(Cc3ccccc3)CC2)nc(Nc2ccccc2)n1	0	9	19782*	7	-4
COc1ccc(C(C)=O)cc1COC(=O)c1ccc(N)c([N+](=O)[O-])c1	2	-1	4054	0	10
COc1cccc(-c2nc(CS(=O)CC(=O)NCCCOC(C)C)c(C)o2)c1 (stereo not given)	-1	5	21012*	2	5
CCOc1ccc(NC(=O)CSc2nnc(C34CC5CC(CC(C5)C3)C4)n2C)cc1	-1	0	17197*	-2	-3
Fc1ccc(C[n+]2csc3ccccc32)cc1	-2	-2	22598*	u	8
Cc1ccc(OC(F)F)c(NC(=O)Nc2cccc(C(F)(F)F)c2)c1	-3	-4	19099*	1	22
Cc1nnc(SCc2ccccc2F)n1NCc1cccs1	2	1	22098*	4	0
CCC(C)N(C(=O)CSc1ccc(NC(C)=O)cc1)C1CCS(=O)(=O)C1 (stereo not given)	4	2	3319	0	12
CCOC(=O)Cn1cc([N+](=O)[O-])c(OC)n1	-2	-5	2532	0	-6
CCOC(=O)CC1=NN(c2ccccc2)C(=O)C1	0	-4	2572	0	2
COc1ccc(OCCC(=O)OCc2c(C)noc2C)cc1	-1	-8	3556	0	2
CCOc1ccc(NCC(=O)N/N=C/C=C/c2ccccc2)cc1	-3	-2	2657	-1	-1
CSc1ccccc1NC(=O)Cn1c([N+](=O)[O-])cnc1C	6	-7	4351	-1	-1
COc1ccc(OC)c(NC=C2C(=O)OC(C)(C)OC2=O)c1	0	2	2896	0	-2
CN(Cc1ccccc1)C(=O)c1[nH]cnc1C(=O)N[C@@H](Cc1ccccc1)C(=O)OC(C)(C)C	-1	-9	3886	0	1
Cn1nnc2cc(C(=O)N3CCN(c4ccccn4)CC3)ccc21	9	-35	3223	-4	-29
Cc1cccc(Nc2nc(N)nc(CN3CCN(c4ccccc4)CC3)n2)c1	-3	-5	23528*	u	-1
CCC(CO)[n+]1c(C)cc(/C=C2\Sc3ccccc3N2Cc2ccccc2)cc1C (stereo not given)	36*	4	10304	40*	22
COc1ccc(C2CC(c3ccccc3)=NN2S(=O)(=O)c2ccc(C)cc2)c(OC)c1 (stereo not given)	20	30	20530*	1	-17
Cc1c(C(=O)N2CCN(S(C)(=O)=O)CC2)oc2ccccc12	1	0	20670*	0	4
O=C1c2cccnc2C(O)N1Cc1ccc(F)cc1 (stereo not given)	-5	1	23014*	0	-8
Cc1cccc(OCCSc2nc3ccccc3n2CC(=O)O)c1	-6	-4	3577	-5	0
SMILES	Anthrax LF prot	BoNT F protease	Autofluor counter	BoNT-A LC inh2	MazEF act
O=S1(=O)CCN(Cc2ccncc2)CC1	-10	-2	3029	0	5
CNc1c([N+](=O)[O-])cnn1-c1ccc(C)cc1	-7	-1	23938*	-1	3
O=C1C2C3C=CC(C3)C2C(=O)N1c1ccccc1 (stereo not given)	-2	-3	22433*	u	-3
CCn1cc(C(C)NC(=O)COc2ccc(Cl)cc2C)c(C)n1 (stereo not given)	-2	-6	23870*	-5	-2
NC(=O)c1ccccc1N1CCCCC1	-7	2	6113	0	2
COc1ccc(OC)c(S(=O)(=O)Nc2ccc(Oc3ccccc3)cc2)c1	-11	-1	21725*	2	2
COc1cc2c(cc1NC(=O)CCCCCN1C(=O)CCC1=O)oc1ccccc12	0	-2	24230*	0	-6
CCOc1ccc(CCNC(=O)COC(=O)c2cccnc2OCC)cc1OCC	-2	0	16322*	-1	1

Screening data from PubChem.
